Assay [1] in a line: qHTS RealTime-Glo MT Cell Viability Assay in HEK293 cells - 16 hour (AID 1224872). Further: nearly all actives have a fitted effect of over 50% in size. Further: potency means the concentration at half of the fitted maximal effect. On activity change, negative = cytotoxicity: top concentration of the series differs between compounds. In a few lines:
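Assay medium contained NanoLuc luciferase plus cell-permeant prosubstrate, added with HEK293 cells at 600 cells/well. After 5 h at 37 C/5% CO2 compounds were added; plates stayed at 37 C for 40 h with serial luminescence reads.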

Assay [2] in a line: qHTS RealTime-Glo MT Cell Viability Assay in HepG2 cells - 8 hour (AID 1224873). Further: nearly all actives have a fitted effect of over 55% in size. Further: potency means the concentration at half of the fitted maximal effect. In a few lines: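 HepG2 cells (600/well) mixed with RealTime-Glo MT reagent, settled 5 h at 37 C/5% CO2 before compound addition. Nonlytic NanoLuc luminescence from viable-cell prosubstrate reduction read repeatedly during 40 h treatment at 37 C.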
Assay [3] is described as follows: qHTS RealTime-Glo MT Cell Viability Assay in HEK293 cells - 40 hour (AID 1224874). Further: nearly all actives have a fitted effect of over 50% in size. Further: potency means the concentration at half of the fitted maximal effect. The following applies: RealTime-Glo luminescence; max response: stronger effect = lower value. In a few lines: (§1)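 Cells were seeded together with NanoLuc luciferase and a prosubstrate that viable cells reduce to a luciferase substrate. After a 5 h incubation at 37 C/5% CO2, compounds were added and luminescence was measured repeatedly during 40 h of treatment.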

Assay [4] is described as follows: A CellTox Green Cytotoxicity Assay to monitor cytotoxicity in HEK293 cells - 24 hour (AID 1224875). Further: series mostly up to about 77 µM; nearly all actives have a fitted effect of over 45% in size. In a few lines:
(§2)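 Nonlytic real-time cytotoxicity: HEK293 + CellTox Green reagent plated, 5 h preincubation, pintool compound addition (23 nL in DMSO), 37 C for 40 h, fluorescence measured at successive time points.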

Assay [5] in a line: A CellTox Green Cytotoxicity Assay to monitor cytotoxicity in HepG2 cells - 16 hour (AID 1224876). Further: nearly all actives have a fitted effect of over 45% in size. Further: potency means the concentration at half of the fitted maximal effect. In a few lines:
(§3)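 Read-out is fluorescence of a cyanine dye excluded from live cells that stains DNA of dead HepG2 cells, with signal proportional to cytotoxicity. Plates were read at 0, 8, 16, 24, 32 and 40 h after compound addition.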

Assay [6] is described as follows: qHTS RealTime-Glo MT Cell Viability Assay in HepG2 cells - 32 hour (AID 1224877). Further: nearly all actives have a fitted effect of over 55% in size. Further: potency means the concentration at half of the fitted maximal effect. In a few lines: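 qHTS, HepG2, 600 cells/well, RealTime-Glo (NanoLuc + prosubstrate) added with cells; 5 h preincubation; DMSO compound addition; 37 C; luminescence at 0/8/16/24/32/40 h.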
Assay [7] can be described thus: A CellTox Green Cytotoxicity Assay to monitor cytotoxicity in HepG2 cells - 24 hour (AID 1224878). Further: nearly all actives have a fitted effect of over 45% in size. Further: potency means the concentration at half of the fitted maximal effect. In a few lines:
as §3

Assay [8] in a line: qHTS RealTime-Glo MT Cell Viability Assay in HEK293 cells - 0 hour (AID 1224880). Further: top concentration of the series differs between compounds; nearly all actives have a fitted effect of over 45% in size. In a few lines:
as §1

A short description of assay [9]: A CellTox Green Cytotoxicity Assay to monitor cytotoxicity in HEK293 cells - 40 hour (AID 1224871). Further: nearly all actives have a fitted effect of over 45% in size. Further: potency means the concentration at half of the fitted maximal effect. In a few lines:
as §2

Assay [10] can be described thus: A CellTox Green Cytotoxicity Assay to monitor cytotoxicity in HepG2 cells - 40 hour (AID 1224879). Further: nearly all actives have a fitted effect of over 40% in size. Further: potency means the concentration at half of the fitted maximal effect. In a few lines: as §3

“And” between values parts separate entries of the source, which are not always exact repeats. Equal values may be shown once. Inconclusive results are not listed. Some structures have more than one record in an assay (separate samples or runs), and their calls can disagree. The source made the active and inactive calls. The call rests on the fitted dose curve; in most records, active means well fitted curve in the direction sought with a large enough effect in the repeat runs; inconclusive means weak or mixed curves; inactive means no such curve, though single readings can be large; an effect the other way counts as inactive or inconclusive.
On the % scale 0 is the no-effect control and ±100 the full control effect.

On to `CCC(=O)O[C@@H]1C=C2CCC3C(CCC4(C)C3CC[C@@H]4OC(=O)CC)C2CC1` (some centres not stated), for which the Potency entry in [1], in [2], in assay [4], in [5], in assay [6] and in assay [7] was “inactive” each time. Further, the max response in [3] is -21.1% (inactive). Besides, in assay [8], the compound was classed as inactive.

Take `CCCCNC(=O)OCC#CI`: the Potency is 54.7 µM (active) and 54.9 µM (active) in [9]; 19.4 µM (active) and 21.9 µM (active) in assay [1]; 15.4 µM (active) and 12.3 µM (active) in assay [2]; 21.8 µM (active) and 24.5 µM (active) in assay [3]; 6.14 µM (active) and 2.75 µM (active) in assay [6]; 49 µM (active) in [10]. The Potency result in assay [5] is “inactive”.

`O=C(CCl)CCl`: the Potency is 21.9 µM (active) in assay [9]; 18 µM (active) and 21.9 µM (active) in [3]; 22.7 µM (active) in [7]. For the same compound, the Potency result in assay [2], in [4], in assay [5] and in assay [6] was “inactive” throughout. The outcome in [8] was inactive.

Regarding `C#C[C@]1(O)CC[C@H]2[C@@H]3CCC4=CC(=O)CCC4=C3C=C[C@@]21CC`, the Potency result in assay [9], in assay [2], in assay [4], in assay [5], in assay [6] and in [10] was “inactive” each time. In assay [8], the compound was called inactive.

On to `CCCC[N+](CCCC)(CCCC)CCCC`, for which the Potency entry in [9], in assay [2], in [4], in assay [5], in assay [6] and in [7] was “inactive” each time. Besides, the Potency entry in assay [10] was “inactive”. Also, the call in assay [8] was inactive.

In the case of `Nc1c(Br)cc(Br)c2c1C(=O)c1ccccc1C2=O`, the cytotoxicity increase is -1.3% [at 15.8 µM] (inactive) in assay [9] and -4.68% [at 15.8 µM] (inactive) in assay [5]. Besides, the viability change, negative = cytotoxic in [2] was -13.9% [at 15.8 µM] (inactive). Besides, the activity change in assay [4] was -4.1% [at 15.8 µM, stronger effect = higher value] (inactive). Besides, the activity change, negative = cytotoxic in assay [6] is 5.09% [at 15.8 µM] (inactive). Moreover, the cytotoxicity in assay [7] was -5.93% [at 15.8 µM] (inactive). Moreover, the activity change, negative = cytotoxicity in [8] was -4.62% [at 15.8 µM] (inactive).

On to `CCCCCBr`, for which the Potency entry in assay [9], in [2], in assay [4], in assay [5], in assay [6] and in [7] was “inactive” in each case. In [10], the Potency entry is “inactive”.

Take `CCCCCCCCCCCCN=C(N)N`: the cytotoxicity increase in [9] is 10.9% [at 2.72 µM] (inactive); in assay [5], -5.75% [at 2.72 µM] (inactive); in [10], -4.41% [at 2.72 µM] (inactive). The viability change, negative = cytotoxic in assay [2] was -3.99% [at 2.72 µM] (inactive). For the same compound, in [3], the Potency was 1.07 µM (active). Further, the activity change in assay [4] was 11.7% [at 2.72 µM, stronger effect = higher value] (inactive). For the same compound, the activity change, negative = cytotoxic in assay [6] was -5.5% [at 2.72 µM] (inactive). The cytotoxicity in assay [7] was -6.79% [at 2.72 µM] (inactive). The activity change, negative = cytotoxicity in assay [8] is 2.39% [at 2.72 µM] (inactive).

Consider `C=CCN1C[C@H](C)N([C@H](c2ccc(C(=O)N(CC)CC)cc2)c2cccc(OC)c2)C[C@H]1C`, for which the Potency entry in [2], in [5] and in assay [7] was “inactive” in each case. Moreover, the Potency in [3] is 19 µM (active); in assay [10] it was 21.3 µM (active). Further, the result in assay [8] was inactive.

As for `C[C@@H]1C[C@@H]([C@H](O)CC2CC(=O)NC(=O)C2)C(=O)[C@@H](C)C1`, the Potency result in [9] was “inactive and 19.5 µM (active)”; in [3], 387 nM (active) and 245 nM (active) and 169 nM (active). The Potency result in assay [2], in assay [4], in assay [5], in [6] and in [10] was “inactive” in each case. Further, the compound was classed as inactive in [8].

As for `CCCC[P+](CC)(CCCC)CCCC` (tested in a mixture with another compound), the Potency result in assay [9], in assay [2], in [5], in assay [6] and in [7] was “inactive” throughout. Moreover, in [8], the outcome was inactive.

As to `Nc1ccccc1C(=O)OCCc1ccccc1`, the Potency in assay [9] was 21.9 µM (active); in assay [1] it was 24.5 µM (active); in [3] it was 24.5 µM (active); in assay [5] it was 21.9 µM (active); in assay [7] it was 21.9 µM (active); in assay [10] it was 21.9 µM (active). For the same compound, the Potency entry in assay [2] and in assay [6] was “inactive” in each case. In addition, the call in assay [8] was inactive.

For the compound `Cc1nc2ccccc2c(=O)n1-c1ccccc1Cl`, the Potency result in assay [9], in assay [4], in [5], in [6], in [7] and in [10] was “inactive” in each case. The Potency in assay [3] was 21.4 µM (active).

For the compound `c1ccc2c(c1)sc1ccccc12`, the Potency result in [1], in [2], in [4], in [5], in assay [6] and in assay [7] was “inactive” in each case. In addition, the Potency result in assay [10] was “inactive”. Moreover, the max response in assay [3] was 0.709% (inactive) and -2.64% (inactive). In addition, the result in [8] was inactive.

Consider `O=[N+]([O-])c1cc(Cl)c(Cl)cc1Cl`, for which the Potency result in assay [1], in assay [2], in [5], in assay [7] and in assay [10] was “inactive” in each case. The max response in assay [3] was 2.2% (inactive). For the same compound, in [8], the result was inactive.

`CN(C)N`: the Potency result in assay [1], in assay [2] and in assay [6] was “inactive” throughout. Further, in assay [3], the max response is 6.16% (inactive). In addition, the Potency in [5] is 54.9 µM (active).

As for `OCC1CO1` (configuration not stated), the Potency result in [9], in assay [1], in [2] and in assay [4] was “inactive” each time. In addition, the max response in assay [3] was 0.843% (inactive) and 1.08% (inactive). Also, the call in [8] was inactive.

In the case of `CC(C)[C@@H](C(=O)O[C@@H](C#N)c1cccc(Oc2ccccc2)c1)c1ccc(Cl)cc1`, the Potency entry in assay [9], in assay [4], in assay [5], in [6] and in [10] was “inactive” throughout. Besides, the Potency is 24.9 µM (active) in [1]; 49.7 µM (active) and inactive in assay [2]. For the same compound, the result in [8] was inactive.

Regarding `COc1cc(CC(C)N)c(OC)cc1Br` (configuration not stated), the Potency entry in [9], in [1], in [2], in [4], in assay [5] and in assay [6] was “inactive” in each case. Also, the call in assay [8] was inactive.

Consider `CC(Cc1ccccc1)NCc1ccccc1Cl` (configuration not stated), for which the Potency entry in assay [1], in assay [2], in assay [5], in assay [6], in assay [7] and in [10] was “inactive” each time. Also, in assay [3], the max response is -14.1% (inactive). Besides, the outcome in assay [8] was inactive.
